Hits are enriched below; roughly 6.9% of the tested compounds scored in any of these assays.
NR3A LBD binder – NR3A (human) ligand-binding domain modulation; NR3A LBD differential scanning fluorimetry, Tm shift; 0% = protein alone, 100% = glycine-bound protein; Tm shift relative to glycine control, % at 25 µM; actives 2.5% (n = 340,000); AID 1259313;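 active means melting temperature shift of at least 10% of the positive control shift, at one fixed dose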
MPTP block – blocks calcium-induced mitochondrial swelling; AID 602449; inhibition, % at 10 µM; isolated mouse mitochondria, Ca2+ swelling absorbance, 30 min; actives 1.4% (n = 360,000);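 active means inhibition of 50% or more, scaled per plate between neutral and stimulator controls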;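 further: 0% = DMSO wells given calcium and 100% = 1 mM EGTA wells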
CSC inhib – cancer stem cell inhibition. cancer stem cell-like cells viability, luminescence. inhibition, % at 7.5 µM. actives 1.1% (n = 300,000); in the data active means inhibition above about 75%; tested in HMLE shEcad cells
Mdm2 MdmX PPI – disrupts the human Mdm2-MdmX interaction | O15151+Q00987 | SaOS-2 split-luciferase Mdm2/MdmX complementation, luminescence | inhibition, % at 8 µM | actives 3% (n = 330,000) | AID 485346;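 active means inhibition of at least 50% at 8 µM in the primary screen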
SKKanGAS inh – inhibitors of SKKanGAS S. pyogenes growth in kanamycin (SK-promoter or general growth effect); BacTiter-Glo, 6 h; inhibition, % at 7.5 µM; actives 1.3% (n = 300,000); AID 1662;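 active means mean replicate score, as percent of positive control median, at least 50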;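 further: strain carries kanamycin resistance gene driven by streptokinase promoter and grows in 40 µg/ml kanamycin; loss of luminescence reflects streptokinase promoter inhibition or plain growth inhibition; 0% = median of DMSO wells and 100% = positive control at its reference dose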
Beta cell apopt – blocks beta cell apoptosis | actives 0.8% (n = 300,000) | INS-1E cytokine-induced death, ATP luminescence, 48 h; percent of positive-control rescue, neutral wells zero | protection from apoptosis, % (no concentration beside the values);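 active means Every replicate reaches about 75%, or at least half do and their mean reaches it too, limit read from the data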;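 further: 0% = cytokine-treated negative control wells and 100% = positive control rescue; higher means more ATP so stronger rescue from cytokine killing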
Mdm2-MdmX conf – human Mdm2/MdmX binding inhibition, confirmed | shares compounds with Mdm2 MdmX PPI | luminescent assay | inhibition, % at 8 µM | actives 55% (n = 10,000); in the data active means inhibition above about 40%
Full FLuc ctr – inhibits full-length luciferase, flagging false Mdm2/MdmX hits | shares compounds with Mdm2 MdmX PPI | AID 504607 | actives 77% (n = 6,200) | SaOS-2 full-length luciferase counterscreen, luminescence | inhibition, % at 8 µM;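 active means mean inhibition at 8 µM reaching about 37%, which flags the compound as non-specific, limit read from the data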;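 further: p53-null SaOS-2 cells with luciferase driven by a doxycycline-inducible promoter; compound on cells about two nights before reading with doxycycline added after day one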
* hit, by the source's call; ? = inconclusive; nt = no result shown.

SMILES	NR3A LBD binder	MPTP block	CSC inhib	Mdm2 MdmX PPI	SKKanGAS inh	Beta cell apopt	Mdm2-MdmX conf	Full FLuc ctr
CN(CC(=O)NCCc1ccc(S(N)(=O)=O)cc1)Cc1ccc(Cl)cc1Cl	-1	-1	nt	13	2	2	nt	nt
COc1ccc2c(c1OC)C(=O)N1c3ccccc3C(=O)N(c3ccc(F)cc3)C21 (stereo not given)	0	1	11	57*	-5	4	44*	89*
OCCC1CN(Cc2ccccc2OC2CCCC2)CCN1Cc1ccsc1 (stereo not given)	-2	-1	5	21	-2	2	nt	nt
Cc1cccc(C(=O)Nc2ccccc2SCC2CSc3nc4ccccc4c(=O)n32)c1 (stereo not given)	-1	3	14	63*	-2	nt	44*	107*
N=C1C(c2nc3ccccc3s2)=C(O)CN1NC(=O)c1ccccc1[N+](=O)[O-]	-1	-1	10	54*	-9	-1	1	nt
CCCCCc1cc(=O)oc2c(C(CCN3CCCCC3)c3ccc4c(c3)OCO4)c(OC)cc(OC)c12 (stereo not given)	-9	1	?	93*	21	98*	49*	65*
OC(CNCC1CCCO1)Cn1c2ccc(Cl)cc2c2cc(Cl)ccc21 (stereo not given)	-3	3	111*	96*	13	nt	44*	20
CCCCNC(=O)c1oc2ccc(S(=O)(=O)N3CCCC3)cc2c1C	-1	1	-3	-15	27	2	nt	nt
CCN(C(=O)COC(=O)c1ccc(F)c(S(=O)(=O)N2CCOCC2)c1)C1CCS(=O)(=O)C1 (stereo not given)	0	0	-13	2	-4	-9	nt	nt
Cc1ccc(C(=O)N/C(=C\c2ccc(-c3ccc(Cl)cc3)o2)C(=O)NCCCN(C)C)cc1	-1	44	6	93*	10	110*	94*	52*
CC(=O)Nc1ccc2c(c1)n(C)c(=O)n2C	1	-2	-1	66*	-3	-3	10	nt
Cc1cccc(NC(=O)CSc2cccc3cccnc23)c1C	3	-2	-11	-7	2	-7	nt	nt
Cc1ccc(C(=O)c2cnc3ccccc3c2-c2ccccc2)cc1	-4	1	15	56*	10	-8	30	nt
CCOc1ccc(C(=O)NC(=S)Nc2ncccc2C)cc1[N+](=O)[O-]	0	-1	-8	78*	-6	2	8	nt
COc1cc(C(=O)Oc2ccccc2/C=N/NC(=O)c2ccc(Cl)cc2)cc(OC)c1OC	-3	6	41	46	28	nt	nt	nt
COc1cc(/C=C2\SC(=O)N(CCNC(=O)c3sc4cc(F)ccc4c3Cl)C2=O)cc(OC)c1OC	2	1	33	54*	-3	8	-10	nt
C[C@H](CO)N1C[C@H](C)[C@@H](CN(C)S(=O)(=O)c2cccs2)Oc2c(NC(=O)Nc3ccccc3)cccc2C1=O	-5	2	0	23	nt	-3	nt	nt
O=C(Cn1nnc(-c2ccccc2)n1)N/N=C/c1cc([N+](=O)[O-])ccc1O	7	4	-10	53*	101*	-3	12	nt
CCOC(=O)C1=CN(Cc2ccco2)S(=O)(=O)N(CC)C1c1ccc(C(F)(F)F)cc1 (stereo not given)	3	-2	nt	26	nt	nt	nt	nt
CCn1cc(C(=O)O)c(=O)c2cnc(N3CCN(C(=S)Nc4ccccc4)CC3)nc21	1	4	-4	15	-2	-13	nt	nt
O=C(CCCN1C(=O)/C(=C\c2ccccc2)SC1=S)N1CCOCC1	4	2	28	51*	nt	-25	20	nt
O=C(NNC(=O)C1CCN(S(=O)(=O)c2c(Cl)cccc2Cl)CC1)c1ccccc1O	-13	0	-6	56*	3	19	54*	54*
CCN(CC)CCCNC(=O)c1ccc2c(Cl)c3c(nc2c1)CCCC3	0	0	50	84*	-1	3	49*	31
CC(C)C(NC(=O)c1ccc(F)cc1)C(=O)N1CCOCC1 (stereo not given)	2	1	nt	11	nt	-5	nt	nt
CCc1nn(C(CC)C(=O)NCCc2ccc(OC)cc2OC)c(=O)c2cc3occc3n12 (stereo not given)	-1	2	14	19	15	-10	nt	nt
COc1ccc2c(C)nc(Nc3nc(-c4ccccc4)cc(=O)[nH]3)nc2c1	-3	2	107*	73*	74*	35	-16	nt
